How the values were obtained:
[1] = system: T1, DRAK2
T1 construct: gene STK17B

[2] = system: T2, DRAK1
T2 construct: gene STK17A
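Also: kd values determined as follow-up on hits from a single-replicate KINOMEscan panel screen.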

CSc1ccc(-c2cc3ncnc(SCC(=O)O)c3s2)cc1
Kd [1]: 3.8 nM

O=C(O)COc1ncnc2cc(-c3ccc4[nH]ncc4c3)sc12
Kd [2]: 250 nM
Kd [1]: 30 nM

Reference: PMC5540273 (PLoS ONE, 2017)
